For ten compounds, Potency, activity change, negative = inhibition and outcome results are on record in PubChem BioAssay (NCATS).

Assay [1] concerns the target Rap guanine nucleotide exchange factor 3 (Homo sapiens) (UniProt O95398). Description: Confirmatory qHTS for antagonist of cAMP-regulated guanine nucleotide exchange factor 3 (EPAC1) (AID 1645880). Further: nearly all actives have a fitted effect of over 55% in size. Further: potency means the concentration at half of the fitted maximal effect.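 On activity, negative = inhibition: plate controls were DMSO only for no effect and full effect of the ATA control for full effect.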 The following applies: EPAC1 Rap1B-BODIPY-GDP exchange, fluorescence; activity, negative = inhibition: at 115 µM (top of the series). The essentials: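 Nucleotide exchange uses 100 nM EPAC1, 250 nM RAP1B-BODIPY-GDP and 50 uM GDP, with compounds in a concentration-titration series. After 5 min at room temperature, fluorescence (480 nm ex/540 nm em) is read every 5 min for 30 min. Data are normalized to control ATA and DMSO.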
(In qHTS, concentration-response curves come from the screen itself.)

Assay [2] shares this target. The assay can be described thus: Confirmatory qHTS for agonist of cAMP-regulated guanine nucleotide exchange factor 3 (EPAC1) (AID 1645881). Further: nearly all actives have a fitted effect of over 75% in size. Further: potency means the concentration at half of the fitted maximal effect.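 On activation: EPAC1 catalysed release of BODIPY-GDP from Rap1B seen as fluorescence loss; 100% = effect of cAMP agonist control.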
The target of assay [3] is Rap guanine nucleotide exchange factor 4 (Homo sapiens) (UniProt Q8WZA2). Description: Confirmatory qHTS for antagonist of cAMP-regulated guanine nucleotide exchange factor 4 (EPAC2) (AID 1645885). Further: on the % scale 0 is the no-effect control and ±100 the full control effect; nearly all actives have a fitted effect of over 25% in size.
The target in assay [4] is Rap guanine nucleotide exchange factor 3 (Homo sapiens) (UniProt O95398). Description: Counterscreen qHTS for antagonist of cAMP-regulated guanine nucleotide exchange factor 3 (EPAC1) (AID 1645888). Further: % of control where 0% means no effect. The essentials: (§1)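 Measured: fluorescence of BODIPY-GDP bound to Rap1B, which falls as exchange proceeds. Conditions include 50 uM competing GDP, 5 and 30 min reads, and a later cAMP challenge for antagonist detection.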

The target is the same in assay [5]. The assay can be described thus: Counterscreen qHTS for agonist of cAMP-regulated guanine nucleotide exchange factor 3 (EPAC1) (AID 1645889). Further: nearly all actives have a fitted effect of over 40% in size. Further: potency means the concentration at half of the fitted maximal effect. On activation: % of control where 0% means no effect. The essentials:
as §1
(The purpose of a counterscreen is to sort out artefacts and off-target activity.)

Assay [6] concerns the target Tumor susceptibility gene 101 protein (Homo sapiens) (UniProt Q99816). The assay can be described thus: qHTS Assay for Iinhibitors of HIV-1 Budding by Blocking the Interaction of PTAP/TSG101: Hit Validation (AID 651600). Further: nearly all actives have a fitted effect of over 70% in size. Further: potency means the concentration at half of the fitted maximal effect. A digest of the protocol:
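Fluorescence polarization binding assay: Tsg101 binding domain (10 uM final) pre-dispensed with compounds, then FITC-labeled PTAP-motif peptide (50 nM final) added; 20 min at r.t. in HEPES pH 7.5 buffer with NaCl, Tween 20, EDTA, TCEP.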

Assay [7] in a line: qHTS for Inhibitors of the vitamin D receptor (VDR): Hit Validation using a Texas Red Assay (AID 602201). Further: potency means the concentration at half of the fitted maximal effect. The essentials: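 Fluorescence polarization (Ex 595/Em 615 nm) of Texas Red (7 nM) with 1.5 uM VDR-LBD and LG19078 (final concentrations). Compounds were incubated for 2 hours at room temperature.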
The target of assay [8] is Lysosomal acid glucosylceramidase (Homo sapiens) (UniProt P04062). Description: Glucocerebrosidase-p2 (AID 348; in the data active means potency below about 10 µM; further: potency means the concentration at half of the fitted maximal effect). Conditions: purified GBA, blue fluorogenic substrate, 40 min. A digest of the protocol:
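Compounds titrated from 0.6 nM upwards against 0.2 nM enzyme in pH 5.9 citric acid/KH2PO4, taurocholate, tween-20; blue fluorogenic substrate 80 uM, 40 min room temperature, stopped and read Ex 365/Em 440 for AC50.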

The nature of assay [9]: AP1 Signaling Pathway (AID 357; active means well fitted curve in either direction with a large enough effect, not every such curve was filed as active;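 further: ME-180 reporter cells stimulated with EGF at its EC50 level; on the % scale 0 is the no-effect control and ±100 the full control effect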). The following applies: ME-180 (cervical carcinoma) AP-1-bla reporter, EGF-induced, beta-lactamase ratio, 5 h; at 7.69 µM (top of the series) unless noted. A digest of the protocol: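 Titration-series screen for positive or negative modulators of EC50 EGF-induced signaling in ME-180 cells carrying an AP-1-driven beta-lactamase reporter. After 5 hours at 37 degrees Celsius, CCF4 460nm/530nm emission ratio gave %Activity; AC50 values derived.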

The target of assay [10] is Cytochrome P450 1A2 (Homo sapiens) (UniProt P05177). Description: p450-cyp1a2 (AID 410; calls by dose curve; further: potency means the concentration at half of the fitted maximal effect). A digest of the protocol: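 Inhibition was calculated relative to 57 uM furafylline (full inhibition). The reaction used human CYP1A2 at 20nM with Luciferin-ME at its Km, 100uM, driven by an NADPH-regenerating system for 60 min at room temperature.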
Assay [11] in a line: NFAT Signaling Pathway (AID 444; active means well fitted curve in either direction with a large enough effect, not every such curve was filed as active;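 further: carbachol stimulus at about its EC50 of 1 µM final; on the % scale 0 is the no-effect control and ±100 the full control effect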). Conditions: Jurkat NFAT-bla M1, carbachol, beta-lactamase ratio, 5 h; at 7.69 µM (top of the series) unless noted. The essentials: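 Jurkat cells carrying an NFAT-driven β-lactamase reporter and co-transfected muscarinic M1 receptor were treated with compound plus carbachol (1 uM final, an EC50 level) for 5 h at 37 °C. CCF4 loading followed for 1 h at RT; 460/530 nm ratio gave %activity.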

Assay [12] in a line: Stat Signaling Pathway (AID 446; active means well fitted curve in either direction with a large enough effect, not every such curve was filed as active;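 further: ME-180 cervical cancer cells given 40 pM IL-6 alongside compound; SIE-controlled beta-lactamase reporter measured as 460/530 nm FRET emission ratio; on the % scale 0 is the no-effect control and ±100 the full control effect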). A digest of the protocol:
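ME-180 cells carrying a SIE-driven beta-lactamase reporter are stimulated with 40 pM IL-6 for 5 h at 37C in the presence of compound. The 460/530 nm FRET substrate ratio is read after 2.5 h at RT. Data are normalised to 300 pM IL-6 and to 125 nM JAK inhibitor controls.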

Assay [13] deals with Glucocorticoid receptor (Homo sapiens) (UniProt P04150). The assay can be described thus: GR-GFP Redistribution (AID 450;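 active means compounds whose dose series gives a full or clear partial fitted curve of increased nuclear translocation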; further: potency means the concentration at half of the fitted maximal effect). The following applies: U2OS GR-GFP nuclear translocation, laser cytometry, 2 h.
For assay [14] the target is unchanged. The assay can be described thus: GR-EFC Redistribution (AID 451; calls by dose curve; further: potency means the concentration at half of the fitted maximal effect). Conditions: CHO-K1 GR-EFC translocation, beta-gal luminescence, 2 h. A digest of the protocol:
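CHO-K1 cells stably expressing nuclear-localized β-gal enzyme acceptor and GR fused C-terminally to the enzyme donor fragment; ligand-driven nuclear translocation restores β-gal by complementation. Compounds titrated up to 46 uM final, 2 h at 37 °C; luminescence read.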

In assay [15] the target is Mitogen-activated protein kinase 10 (Mus musculus) (UniProt Q61831). The assay can be described thus: JNK3 AlphaScreen Assay (AID 530; active means well fitted curve in either direction with a large enough effect, not every such curve was filed as active;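 further: kinase came from lysate of stimulated human HepG2 cells; signal reports phosphorylation of biotinylated GST-cJun 1-79 at Ser73 with 10 µM ATP; on the % scale 0 is the no-effect control and ±100 the full control effect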). A digest of the protocol: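 JNK3 came from HepG2 lysates pre-activated with IL-1beta and TNF-alpha and phosphorylated biotinylated GST-cJun (1-79) at 10 uM ATP, pH 7.6, room temperature. Compounds were titrated. AlphaScreen signal used anti-phospho-cJun (Ser73) antibody.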
A general note: In Alpha technology, singlet oxygen from a donor bead excites a nearby acceptor bead.

Assay [16] has as its target 3',5'-cyclic-AMP phosphodiesterase 4B (Homo sapiens) (UniProt Q07343). Description: qHTS Assay for Inhibitors of PDE-IV (AID 607; active means well fitted activation curve with a large enough effect in the main read-out, with a control signal flat, not every such curve was filed as active; further: % of control where 0% means no effect). The essentials:
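HEK293 ACTOne cells with CNG channel (1000/well), endogenous PDE4; membrane potential dye, compounds up to 22.9 uM final. Fluorescence Ex 535/Em 590; RO 20-1724 (100 uM final) as reference.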

Assay [17] addresses Cytochrome P450 2C9 (Homo sapiens) (UniProt P11712). Description: qHTS Assay for Inhibitors and Substrates of Cytochrome P450 2C9 (AID 883). Further: potency means the concentration at half of the fitted maximal effect; nearly all actives have a fitted effect of over 60% in size. A digest of the protocol: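 Human CYP2C9 (10nM) hydroxylated Luciferin-H (100uM, at its KM) to luciferin in 25mM KPO4. Compound was preincubated 10 min at 37C, then NADPH regeneration started a 60 min reaction at 37C. Luminescence was read after detection reagent, normalized to 57uM sulphaphenazole.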

Assay [18] concerns the target Cytochrome P450 3A4 (Homo sapiens) (UniProt P08684). The assay can be described thus: qHTS Assay for Activators of Cytochrome P450 3A4 (AID 885). Further: nearly all actives have a fitted effect of over 65% in size. A digest of the protocol:
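Human CYP3A4 (20 nM) with Luciferin-PPXE at 25 uM (its KM) in 200 mM KPO4; 10 min compound preincubation, then NADPH regeneration and 60 min reaction at RT. Luciferin read by luminescence; normalized to 57 uM ketoconazole full inhibition.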

The target of assay [19] is Cytochrome P450 2D6 (Homo sapiens) (UniProt P10635). The assay can be described thus: qHTS Assay for Inhibitors and Substrates of Cytochrome P450 2D6 (AID 891). Further: potency means the concentration at half of the fitted maximal effect; nearly all actives have a fitted effect of over 60% in size. A digest of the protocol: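 Human CYP2D6 (5 nM) with 30 uM Luciferin-ME EGE (at Km) in 100 mM KPO4, compound preincubated 10 min, then NADPH regeneration system for 60 min at room temperature. Luciferin read by luminescence; normalized to 1.43 uM quinidine.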

Assay [20] addresses Cytochrome P450 2C19 (Homo sapiens) (UniProt P33261). Description: qHTS Assay for Inhibitors and Substrates of Cytochrome P450 2C19 (AID 899). Further: potency means the concentration at half of the fitted maximal effect; nearly all actives have a fitted effect of over 60% in size. A digest of the protocol: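 Human CYP2C19 (5nM) with Luciferin-H EGE at 10uM (its KM) in 50mM KPO4 was preincubated with compound for 10 min at 37C. NADPH regeneration started a 60 min 37C reaction. Luciferin was read by luminescence, normalized to 57uM ketoconazole.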

Assay [21] concerns the target Dual specificity protein kinase CLK4 (Homo sapiens) (UniProt Q9HAZ1). Description: qHTS Assay for Inhibitors of CDC-like Kinase 4 (Kinase-Glo Assay) (AID 1770). Further: potency means the concentration at half of the fitted maximal effect; nearly all actives have a fitted effect of over 65% in size. The essentials:
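Recombinant human Clk4 (25 nM) phosphorylated RS repeat peptide (100 uM) with 1 uM ATP in Tris pH 7.5/MgCl2/EGTA/DTT/Triton buffer for 4.5 h at room temperature. Residual ATP was quantified by Kinase-Glo luciferase luminescence.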

Assay [22] has the same target. Description: qHTS Assay for Inhibitors of CDC-like Kinase 4 (ADP-Glo Assay) (AID 1771). Further: potency means the concentration at half of the fitted maximal effect; nearly all actives have a fitted effect of over 70% in size. A digest of the protocol: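 Kinase reaction: Clk4 at 25 nM, RS repeat peptide substrate at 100 uM, ATP at 1 uM, 1 hr, room temperature. Product ADP detected as luciferase signal via ADP-Glo.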
For assay [23] the target is unchanged. Description: qHTS Assay for Inhibitors of CDC-like Kinase 4 (ADP-FP Assay) (AID 1795). Further: potency means the concentration at half of the fitted maximal effect; nearly all actives have a fitted effect of over 60% in size. A digest of the protocol:
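Recombinant human Clk4 (6.25 nM) phosphorylated RS repeat peptide (100 uM) with 1 uM ATP in Tris pH 7.5/MgCl2/EGTA/DTT/Triton buffer for one hour. ADP was quantified by Transcreener competitive fluorescence polarization against an ADP calibration curve.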

Assay [24] deals with Ubiquitin carboxyl-terminal hydrolase 1 (Homo sapiens) (UniProt O94782). The assay can be described thus: Inhibitors of USP1/UAF1: Pilot qHTS (AID 504865).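 Further: rhodamine fluorescence freed from ubiquitin-rhodamine substrate followed over time; top concentration of the series differs between compounds; on the % scale 0 is the no-effect control and ±100 the full control effect; nearly all actives have a fitted effect of over 35% in size.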 A digest of the protocol:
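USP1/UAF1 complex (1nM) preincubated with compound 15 min at room temperature, then Ub-Rho substrate (150nM final) added. Fluorescence read kinetically at 480/540 nm, 6 reads every 60 seconds. Buffer: 50mM HEPES pH 7.8, 0.5mM EDTA, 0.1 mg/ml BSA, 1mM TCEP, 0.01% Tween-20.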

Values without a mark were called inactive. Results filed as inconclusive are left out. Calls of active or inactive are those of the source. Unless noted, the call rests on the fitted dose curve; in most records, active means well fitted curve in the direction sought with a large enough effect; inconclusive means small, poorly fitted or top-dose-only effect, or another doubt; inactive means no such curve, though single readings can be large; an effect the other way counts as inactive or inconclusive.

Sequence of Dual specificity protein kinase CLK4 (Homo sapiens) (Q9HAZ1 whole entry, looked up): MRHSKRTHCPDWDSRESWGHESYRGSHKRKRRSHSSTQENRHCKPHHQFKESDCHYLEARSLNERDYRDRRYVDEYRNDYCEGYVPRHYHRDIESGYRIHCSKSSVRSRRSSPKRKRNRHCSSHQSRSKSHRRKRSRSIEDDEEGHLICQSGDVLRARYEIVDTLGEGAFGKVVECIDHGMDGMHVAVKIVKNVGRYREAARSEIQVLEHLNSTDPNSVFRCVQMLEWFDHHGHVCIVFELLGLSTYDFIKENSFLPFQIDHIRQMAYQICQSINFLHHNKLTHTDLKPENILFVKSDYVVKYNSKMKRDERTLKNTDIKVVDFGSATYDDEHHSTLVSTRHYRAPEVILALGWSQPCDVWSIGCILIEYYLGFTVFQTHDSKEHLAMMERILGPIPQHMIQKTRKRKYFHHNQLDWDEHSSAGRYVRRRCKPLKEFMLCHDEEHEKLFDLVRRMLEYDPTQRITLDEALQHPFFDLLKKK
Sequence of Rap guanine nucleotide exchange factor 3 (Homo sapiens) (O95398 whole entry, looked up): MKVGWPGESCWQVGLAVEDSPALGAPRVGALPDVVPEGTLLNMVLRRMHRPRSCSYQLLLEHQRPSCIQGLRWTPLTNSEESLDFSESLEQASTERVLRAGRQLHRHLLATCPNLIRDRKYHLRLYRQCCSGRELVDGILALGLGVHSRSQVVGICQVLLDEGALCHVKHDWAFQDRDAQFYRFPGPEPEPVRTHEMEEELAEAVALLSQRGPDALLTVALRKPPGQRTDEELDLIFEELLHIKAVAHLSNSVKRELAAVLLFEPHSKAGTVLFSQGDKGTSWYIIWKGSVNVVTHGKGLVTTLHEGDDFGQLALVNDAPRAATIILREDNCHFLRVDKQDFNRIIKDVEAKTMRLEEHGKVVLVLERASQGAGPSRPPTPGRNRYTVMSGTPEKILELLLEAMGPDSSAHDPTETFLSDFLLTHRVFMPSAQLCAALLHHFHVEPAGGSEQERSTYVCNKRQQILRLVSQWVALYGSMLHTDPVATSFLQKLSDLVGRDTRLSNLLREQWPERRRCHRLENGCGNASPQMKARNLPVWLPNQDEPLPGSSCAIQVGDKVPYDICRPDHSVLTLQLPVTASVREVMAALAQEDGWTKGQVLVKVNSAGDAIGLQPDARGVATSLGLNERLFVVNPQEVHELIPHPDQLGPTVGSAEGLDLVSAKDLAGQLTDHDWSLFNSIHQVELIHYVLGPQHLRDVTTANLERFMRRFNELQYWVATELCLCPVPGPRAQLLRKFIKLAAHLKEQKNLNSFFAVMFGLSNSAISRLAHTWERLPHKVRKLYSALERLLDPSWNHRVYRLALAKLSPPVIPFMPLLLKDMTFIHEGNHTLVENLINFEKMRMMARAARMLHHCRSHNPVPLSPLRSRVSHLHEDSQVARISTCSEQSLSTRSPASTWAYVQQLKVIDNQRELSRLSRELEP
Sequence of Rap guanine nucleotide exchange factor 4 (Homo sapiens) (Q8WZA2 whole entry, looked up): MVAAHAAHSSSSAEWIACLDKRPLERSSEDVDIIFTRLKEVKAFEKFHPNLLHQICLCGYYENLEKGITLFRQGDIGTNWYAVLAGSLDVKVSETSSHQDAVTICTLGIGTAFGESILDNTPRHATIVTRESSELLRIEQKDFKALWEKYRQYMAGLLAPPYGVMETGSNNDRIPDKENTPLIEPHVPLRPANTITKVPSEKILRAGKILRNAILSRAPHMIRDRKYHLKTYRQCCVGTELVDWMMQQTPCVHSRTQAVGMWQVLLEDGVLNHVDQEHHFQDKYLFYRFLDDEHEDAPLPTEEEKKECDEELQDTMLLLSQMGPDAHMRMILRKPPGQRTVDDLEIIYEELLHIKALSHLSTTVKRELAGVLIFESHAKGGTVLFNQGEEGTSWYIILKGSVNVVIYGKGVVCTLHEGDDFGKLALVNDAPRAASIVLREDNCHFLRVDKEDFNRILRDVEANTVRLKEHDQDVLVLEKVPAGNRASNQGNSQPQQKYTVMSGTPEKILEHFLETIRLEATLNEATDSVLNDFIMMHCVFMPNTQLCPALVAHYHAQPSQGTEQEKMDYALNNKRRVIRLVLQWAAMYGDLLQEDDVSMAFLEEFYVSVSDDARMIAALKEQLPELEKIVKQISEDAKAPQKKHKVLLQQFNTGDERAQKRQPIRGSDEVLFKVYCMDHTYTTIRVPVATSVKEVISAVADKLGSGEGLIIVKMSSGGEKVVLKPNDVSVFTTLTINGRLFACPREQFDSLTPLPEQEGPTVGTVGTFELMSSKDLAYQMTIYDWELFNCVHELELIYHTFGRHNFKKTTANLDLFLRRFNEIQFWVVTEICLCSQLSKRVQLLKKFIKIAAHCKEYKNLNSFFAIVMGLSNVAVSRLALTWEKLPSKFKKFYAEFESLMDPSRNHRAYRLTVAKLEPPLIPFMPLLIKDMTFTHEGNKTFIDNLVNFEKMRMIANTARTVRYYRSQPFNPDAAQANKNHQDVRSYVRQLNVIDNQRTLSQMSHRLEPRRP
Sequence of Glucocorticoid receptor (Homo sapiens) (P04150 whole entry, looked up): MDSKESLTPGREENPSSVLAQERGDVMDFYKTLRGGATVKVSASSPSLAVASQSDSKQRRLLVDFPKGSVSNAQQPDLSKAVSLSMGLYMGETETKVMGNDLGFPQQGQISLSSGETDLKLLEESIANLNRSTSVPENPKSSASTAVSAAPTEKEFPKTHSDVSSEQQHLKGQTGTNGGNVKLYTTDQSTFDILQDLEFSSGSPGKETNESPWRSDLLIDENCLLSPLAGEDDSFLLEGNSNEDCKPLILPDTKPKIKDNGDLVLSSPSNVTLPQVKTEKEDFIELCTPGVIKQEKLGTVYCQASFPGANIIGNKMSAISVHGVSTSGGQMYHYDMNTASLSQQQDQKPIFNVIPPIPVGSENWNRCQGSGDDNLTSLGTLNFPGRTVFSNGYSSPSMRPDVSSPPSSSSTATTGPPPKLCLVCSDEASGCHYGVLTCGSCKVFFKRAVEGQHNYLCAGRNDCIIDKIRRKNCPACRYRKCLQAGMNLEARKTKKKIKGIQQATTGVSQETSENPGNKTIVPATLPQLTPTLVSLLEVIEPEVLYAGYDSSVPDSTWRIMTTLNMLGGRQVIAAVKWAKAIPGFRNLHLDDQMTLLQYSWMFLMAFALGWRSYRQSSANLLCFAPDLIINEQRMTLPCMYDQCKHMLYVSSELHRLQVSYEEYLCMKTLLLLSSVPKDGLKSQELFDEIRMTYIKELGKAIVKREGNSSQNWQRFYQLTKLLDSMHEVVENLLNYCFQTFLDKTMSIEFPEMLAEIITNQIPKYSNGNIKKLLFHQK
Sequence of Tumor susceptibility gene 101 protein (Homo sapiens) (Q99816 whole entry, looked up, the tested form may be a part): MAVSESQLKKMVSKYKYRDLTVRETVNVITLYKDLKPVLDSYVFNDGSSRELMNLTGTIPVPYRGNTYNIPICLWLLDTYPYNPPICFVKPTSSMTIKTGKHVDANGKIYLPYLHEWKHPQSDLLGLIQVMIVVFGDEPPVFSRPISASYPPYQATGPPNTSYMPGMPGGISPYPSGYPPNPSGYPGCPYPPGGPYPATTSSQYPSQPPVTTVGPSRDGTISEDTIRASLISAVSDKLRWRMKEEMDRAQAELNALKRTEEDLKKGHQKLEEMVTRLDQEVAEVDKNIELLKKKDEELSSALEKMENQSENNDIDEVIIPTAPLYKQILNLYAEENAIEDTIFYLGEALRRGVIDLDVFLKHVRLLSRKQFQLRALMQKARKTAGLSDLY
Sequence of Cytochrome P450 2D6 (Homo sapiens) (P10635 whole entry, looked up): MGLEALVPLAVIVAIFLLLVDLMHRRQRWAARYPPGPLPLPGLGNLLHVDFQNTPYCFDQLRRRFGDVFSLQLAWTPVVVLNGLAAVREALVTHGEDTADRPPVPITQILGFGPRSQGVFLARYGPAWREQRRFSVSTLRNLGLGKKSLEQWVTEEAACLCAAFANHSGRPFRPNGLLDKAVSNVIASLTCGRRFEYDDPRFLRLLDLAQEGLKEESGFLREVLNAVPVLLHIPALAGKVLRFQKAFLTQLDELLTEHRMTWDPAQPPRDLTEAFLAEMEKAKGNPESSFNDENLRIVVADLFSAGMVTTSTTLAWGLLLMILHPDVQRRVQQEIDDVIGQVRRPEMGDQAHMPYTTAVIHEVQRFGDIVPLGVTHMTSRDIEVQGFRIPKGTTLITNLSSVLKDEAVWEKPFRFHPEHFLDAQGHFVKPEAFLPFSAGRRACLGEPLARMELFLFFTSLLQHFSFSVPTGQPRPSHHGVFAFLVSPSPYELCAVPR
Sequence of 3',5'-cyclic-AMP phosphodiesterase 4B (Homo sapiens) (Q07343 whole entry, looked up): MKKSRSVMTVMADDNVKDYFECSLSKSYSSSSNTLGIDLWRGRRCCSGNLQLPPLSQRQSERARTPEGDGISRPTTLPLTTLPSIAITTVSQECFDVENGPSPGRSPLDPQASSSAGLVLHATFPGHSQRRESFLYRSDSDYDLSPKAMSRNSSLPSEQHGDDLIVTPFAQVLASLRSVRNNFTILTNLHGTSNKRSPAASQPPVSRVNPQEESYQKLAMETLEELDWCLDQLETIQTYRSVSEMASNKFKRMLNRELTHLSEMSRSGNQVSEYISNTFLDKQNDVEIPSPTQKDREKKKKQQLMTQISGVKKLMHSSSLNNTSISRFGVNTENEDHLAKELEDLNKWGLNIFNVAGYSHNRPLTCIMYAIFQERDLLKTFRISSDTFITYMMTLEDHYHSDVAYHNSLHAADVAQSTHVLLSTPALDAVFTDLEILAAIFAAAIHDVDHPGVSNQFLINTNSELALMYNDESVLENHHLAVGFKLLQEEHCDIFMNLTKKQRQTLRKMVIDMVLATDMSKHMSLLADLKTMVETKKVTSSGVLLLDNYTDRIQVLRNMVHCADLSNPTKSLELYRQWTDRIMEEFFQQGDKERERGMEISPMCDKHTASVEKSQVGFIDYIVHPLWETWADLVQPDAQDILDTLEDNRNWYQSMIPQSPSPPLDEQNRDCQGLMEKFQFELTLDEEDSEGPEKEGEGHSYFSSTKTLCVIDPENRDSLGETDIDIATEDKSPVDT

As for `N#CC1=C2N=C(N)c3c(sc4c3CCCCC4)N2C2=C(C(=O)CCC2)C1c1ccccc1` (centres undefined), the Potency result in assay [1], in assay [2], in [3], in [4] and in assay [5] was “inactive” each time.
As to `OCCCCC#Cc1c(-c2ccsc2)sc2ccccc12`, the Potency result in [1], in assay [2], in assay [3] and in [4] was “inactive” each time.
With `CCOc1cc(CNc2ccc(O)cc2)ccc1OCc1ccc(Cl)cc1`, in [1], the Potency is 84.9 µM (active). For the same compound, the Potency entry in [2], in [3] and in assay [4] was “inactive” each time.
For `CCn1cc(C=C2C(=O)c3ccccc3C2=O)c2ccccc21`, in assay [6], the Potency was 14.6 µM (active). The Potency result in assay [1], in assay [2], in assay [3], in assay [4] and in [5] was “inactive” in each case.
On to `COc1ccc2c(c1)Cc1sc(NC(=O)c3cccc(C)c3)nc1-2`, for which the Potency is 10 µM (active) in assay [7] and 84.9 µM (active) in [1]. Besides, the Potency entry in [2], in assay [3] and in [4] was “inactive” each time.
In the case of `O=C(O)c1ccccc1-c1ccc(/C=C/c2cc(C(F)(F)F)[nH]c(=O)n2)o1`, the Potency result in assay [6], in assay [1] and in assay [3] was “inactive” in each case. Further, in assay [2], the Potency was 89.1 µM (active). Also, the activity change, negative = inhibition in assay [4] was 309% [at 30.8 µM].
For `CCOC(=O)Nc1ccccc1C(=O)Nc1cc(C)cc(C)c1`, the Potency result in [1], in assay [2], in [3] and in [4] was “inactive” throughout. Besides, the Potency in [5] is 0.631 µM (active).
On to `COc1ccc2[nH]cc(CCNc3ncncc3-c3ccccc3Cl)c2c1`, for which the Potency in [8] was greater than 11.4 µM; in [10], 0.631 µM (active); in assay [13] it was greater than 46 µM; in assay [14], greater than 46 µM; in assay [17], 0.199 µM (active); in assay [19], 0.631 µM (active). The Potency in assay [20] was 0.0631 µM (active); in [21] it was 12.6 µM (active); in assay [22] it was 10 µM (active); in [23], 12.6 µM (active). Also, the activity change, negative = inhibition in assay [9] is -12.3%; in assay [11], -11.6%. Moreover, the outcome in [12] and in assay [18] was inactive. The Potency entry in assay [15], in assay [16], in assay [24], in assay [1], in assay [2] and in assay [3] was “inactive” throughout.
As to `Cc1ccc2nc(SCC(=O)c3c(N)n(C4CC4)c(=O)[nH]c3=O)[nH]c2c1`, the Potency entry in assay [1], in assay [2], in [3], in assay [4] and in assay [5] was “inactive” throughout.
`O=c1onc(-c2ccccc2)n1-c1cc(Cl)cc(Cl)c1`: the Potency result in [1], in assay [2], in assay [3], in [4] and in assay [5] was “inactive” in each case.
